# Screening data as filed in PubChem BioAssay.
# HTT ATP protect – qHTS Multiplex Assay to Identify Dual Action Probes in a Cell Model of Huntington: Cytoprotection (ATP). hit rate 0.14% among 230,000. Potency, µM (series often up to 56.4 µM), for inactives: cytoprotection (ATP increase), usual class: activators. PC12 HTT-Q103 induced, cytoprotection, ATP luminescence, 40 h. AID 1471, 2008; further: % of control where 0% means no effect; nearly all actives have a fitted effect of over 45% in size
#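 Quantitative HTS on tebufenozide-induced (100 nM) PC12 cells expressing HTTQ103 exon 1–GFP; compounds tested as a concentration series; survival measured via cellular ATP.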
# HTT aggregate – qHTS Multiplex Assay to Identify Dual Action Probes in a Cell Model of Huntington: Aggregate Formation (GFP); PC12 HttQ103-GFP aggregates, Acumen cytometry, 40 h; Potency, µM (doses to about 46.1 µM), for inactives: top-dose activity change, negative = inhibition, actives largely listed as inhibitors; hit rate 1.1% among 220,000; further: on the % scale 0 is the no-effect control and ±100 the full control effect; nearly all actives have a fitted effect of over 60% in size
#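 Read-out: GFP aggregate count by laser scanning cytometer (488 nm excitation, 500-530 nm emission, 1–25 µm objects >6 SD above background). Cells: PC12, inducible HTTex1-Q103-GFP, 100 nM tebufenozide; compounds titrated.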
# Lamin A splicing – qHTS Assay for Modulators of Lamin A Splicing | HeLa LMNA splicing GFP/RFP minigene ratio, 48 h | Potency, µM (highest dose often 46.1 µM), without a hit: at the top dose ratio change, negative = inhibition, most hits filed as inhibitors | hit rate 0.01% among 200,000 | AID 1487, 2009; active means well fitted inhibition curve with a large enough effect in the signal ratio, with a control signal flat, not every such curve was filed as active; inconclusive means small, poorly fitted or top-dose-only effect, or effect the other way, or a change in a side signal; the % refers to the signal ratio; further: on the % scale 0 is the no-effect control and ±100 the full control effect
#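 S3 HeLa stable clones carrying a lamin A-EGFP splicing minigene plus DsRed2 were seeded at 600 cells/well in Opti-MEM with 2% FBS, pin-dosed and incubated 48 h at 37°C. Acumen cytometry (488 nm) gave the GFP/RFP total-intensity ratio.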
# NPSR antag – qHTS Assay for Antagonists of the Neuropeptide S Receptor: cAMP Signal Transduction. hit rate 1% among 220,000. Potency, µM (series often up to 38.3 µM), for inactives: top-dose activity change, negative = inhibition, hits mostly inhibitors. AID 1461, 2008. CHO-NPSR cells, cAMP TR-FRET, antagonist mode; further: on the % scale 0 is the no-effect control and ±100 the full control effect; nearly all actives have a fitted effect of over 50% in size
# Target sequence (Q6W5P4 whole entry, looked up): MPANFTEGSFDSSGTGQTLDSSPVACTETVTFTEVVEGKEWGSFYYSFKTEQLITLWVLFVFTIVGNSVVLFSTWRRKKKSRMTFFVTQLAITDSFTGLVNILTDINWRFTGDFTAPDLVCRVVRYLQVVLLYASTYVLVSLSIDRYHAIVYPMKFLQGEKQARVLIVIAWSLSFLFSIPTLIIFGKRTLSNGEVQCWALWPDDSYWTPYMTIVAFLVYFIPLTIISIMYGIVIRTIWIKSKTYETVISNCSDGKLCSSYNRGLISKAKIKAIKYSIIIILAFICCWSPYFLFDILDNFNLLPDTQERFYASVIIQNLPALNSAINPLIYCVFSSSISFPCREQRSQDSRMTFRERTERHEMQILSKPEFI
# Epigenetic derep – Quantitative High-Throughput Screen for Regulators of Epigenetic Control | Potency, µM (series often up to 53.9 µM), for the others: at the highest dose GFP activation, most hits filed as activators | murine LDR cells, GFP reporter derepression, 30 h | AID 1865, 2009 | hit rate 0.2% among 280,000; further: % of control where 0% means no effect; nearly all actives have a fitted effect of over 60% in size
#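 GFP-positive cell count by laser-scanning cytometry (objects 20–120 um) after 30 h, 37 C compound exposure of murine LDR cells; reporter is CMV-GFP integrated at a silenced locus, inducible by HDAC or DNMT inhibitors.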
# Active calls of the source: *; ? = inconclusive; nt = not tested or not shown; [ ] = dose if it differs, or a comment. Shown are actives, neighbours in structure and some others; about 1.5% of the full set was active somewhere. Unless noted, the call rests on the fitted dose curve; in most records, active means well fitted curve in the direction sought with a large enough effect; inconclusive means small, poorly fitted or top-dose-only effect, or another doubt; inactive means no such curve, though single readings can be large; an effect the other way counts as inactive or inconclusive. Potency means the concentration at half of the fitted maximal effect.
SMILES,HTT ATP protect,HTT aggregate,Lamin A splicing,NPSR antag,Epigenetic derep
COc1ccc2nc(NC(=O)C3CCN(S(=O)(=O)c4cccs4)CC3)sc2c1,-53%,?,?,-4%[46.1 µM],0%
CNC(=S)N/N=C1\C(=O)c2cccc3cccc1c23,-21%,?,?,3.2µM*,1%
C=CCn1c(Cc2c[nH]c3ccccc23)nnc1SCC(=O)NCc1ccccc1,6%,10%,3%,-19%[46.1 µM],-2%
CCOc1ccc(CCNC(=O)CN2N=C(c3ccccc3)CCC2=O)cc1OCC,nt,nt,?,nt,0%
CCN(CC)S(=O)(=O)c1ccc(C(=O)Nc2nnc(COC)o2)cc1,-41%,5%,?,-1%,2%
CC(C)OCCCNC1=C(Cl)C(=O)c2ccccc2C1=O,-2%[10 µM],-14%[9.22 µM],nt,10µM*,5%
COCCCn1c(=S)[nH]c2sc3c(c2c1=O)CCCS3,-4%[10 µM],-20%,?,7.9µM*,-1%
O=[N+]([O-])c1ccc(N=NN(CCO)CCO)cc1,nt,-7%,2%,11%,2%
CC(=O)C1=C(C)NC(SCC(=O)c2ccccc2)=C(C#N)C1CC(C)C (configuration not stated),-15%[0.074 µM],1.6µM*,4%,-5%[46.1 µM],-1%
Cc1sc2ncn(CC(=O)N(C)c3ccc(C(C)C)cc3)c(=O)c2c1S(=O)(=O)N1CCC(C)CC1,nt,nt,nt,nt,-1%
O=C(NCCCNc1ccc(C(F)(F)F)cc1[N+](=O)[O-])c1ccc(F)cc1,10%[10 µM],?,-24%,-13%,18µM*
CC(=O)c1cccc(NC(=O)Nc2c(C)n(C)n(-c3ccccc3)c2=O)c1,nt,nt,nt,nt,0%
Cc1nc2ccccc2cc1OCc1ccccc1,-23%,13µM*,8%,-19%[46.1 µM],1%
CC(C)Oc1ccc(C(=O)Nc2ccc(-c3nc4ccccc4s3)cc2)cc1,nt,nt,?,nt,6%
COc1cc(Cl)c(C)cc1NC(=O)Cn1c(C)c2cnn(-c3ccccc3)c(=O)c2c1C,nt,nt,nt,nt,-2%
COc1ccc(-c2nc3ccccc3c(=O)n2CCOc2cc(C)ccc2C)cc1,-5%[10 µM],24%,?,-7%,1%
O=C(Cn1c2ccccc2c(=O)c2ccccc21)N/N=C/c1cc([N+](=O)[O-])ccc1N1CCCCCC1,-33%,?,8%,-15%[46.1 µM],20µM*
OCC1O[C@@H](O[C@@H]2C(CO)OC(O)C(O)C2O)C(O)C(O)C1O (some centres not stated),9%,0%,nt,nt,nt
COc1ccc2[nH]c3c(NCCC4=CCCCC4)ncnc3c2c1,-156%,13µM*,nt,-57%,-2%
Cc1cccc2c(N)c3c(nc12)CCCC3 (tested in a mixture with another compound),nt,nt,nt,4%,1%
CSc1nsc(/C=C/Nc2ccc(C)c(C)c2)c1C#N,-30%,?,?,-38%,3.5µM*
CC1CCN(c2nc3ccccc3nc2C(F)(F)F)CC1,nt,nt,nt,nt,-1%
O=C(CN1CCCc2ccccc21)N/N=C/c1c(O)ccc2ccccc12,-55%[10 µM],10µM*,?,-14%,-1%
NC(=S)n1[nH]c(-c2ccc([N+](=O)[O-])cc2)c(N=Nc2ccc(Cl)cc2)c1=O,-85%,7.9µM*,?,-22%,-3%
CC1=NN(c2ccccc2)C(=O)/C1=C\c1ccc(Br)s1,5%[10 µM],0.71µM*,?,6%,3%
SMILES,HTT ATP protect,HTT aggregate,Lamin A splicing,NPSR antag,Epigenetic derep
CCOC(=O)C(C(=O)OCC)C1N=C(N)N=C2Oc3ccccc3N21 (configuration not stated),9%[10 µM],3.2µM*,2%,-13%[46.1 µM],-1%
CCCCCCCOC(=O)C[N+](C)(C)CCOC1CC2CCC1(C)C2(C)C (configuration not stated),-6%[10 µM],?,?,?,1%
CC1=CC(C)(C)Nc2ccc(OC(=O)CN3C(=O)c4ccccc4C3=O)cc21,nt,?,?,7.9µM*,?
CCOC(=O)c1c(-c2ccccc2)csc1NC(=S)NC,20%[10 µM],-24%,?,-20%,-1%
C=CCn1c(SCCN2C(=O)c3ccccc3C2=O)nc2scc(-c3ccccc3)c2c1=O,12%,17%,3%,13µM*,-2%
CCCCCCOC(=O)C[N+](C)(C)CCOC1CC2CCC1(C)C2(C)C (configuration not stated),-67%[10 µM],6.3µM*,?,?,0%
CN1\C(=C/C=C/C=C/C=[N+](C)C)C(C)(C)c2ccccc21,-42%,10µM*,-3%[9.22 µM],10µM*,18%
CCOC(=O)c1c(C)[nH]c(C)c1C(=O)CSc1nc2ccccc2c(=O)n1-c1ccc(Cl)cc1,nt,20µM*,?,-19%,0%
O=C(c1cc(-c2ccc(F)cc2)on1)N1CCCC1,-33%,?,4%,-13%[46.1 µM],16µM*
CN(C)c1ccc(C(=C2C=CC(=[N+](C)C)C=C2)c2ccc(N(C)C)cc2)cc1,-98%,?,nt,nt,-3%
CC1=NN(c2cccc(C(=O)O)c2)C(=O)/C1=C\C=C/c1ccccc1,-20%,?,nt,7.9µM*,0%
Cc1nn(CC(=O)NCCc2ccc(Cl)cc2)c(=O)c2cc3cc(F)ccc3n12,nt,nt,nt,nt,0%
O=C(NCCN1CCCCC1)c1ccc(-n2c(=O)c(=O)[nH]c3ccccc32)cc1,nt,nt,nt,nt,-1%
Cc1ccc(OCCSCc2nnc(NC(=O)Nc3cccc(Cl)c3)s2)cc1,nt,8.9µM*,?,-33%,-2%
CC1CCCC(C)N1C(=O)c1cccc2c1-c1ccccc1/C2=N/O (configuration not stated),6%[1.9 µM],7.9µM*,-15%,-21%[46.1 µM],-1%
COC(=O)c1cc(S(=O)(=O)NCC2CCN(Cc3cccc(F)c3)CC2)c[nH]1,nt,nt,nt,nt,1%
COc1ccc2cc3c(N)nn(C(=O)Cc4c[nH]c5ccccc45)c3nc2c1,3%[10 µM],3.2µM*,nt,-42%,0%
COc1cccc(COc2cc3ccccc3nc2C)c1,-29%,1.8µM*,-2%,-18%[46.1 µM],0%
CCc1ccc(NC(=O)c2ccc3c(O)c(S(=O)(=O)c4ccc(Cl)cc4)c(=O)[nH]c3c2)cc1,nt,nt,nt,nt,1%
